Laboratory results taken from ChEMBL document CHEMBL3433997, “St. Jude Leishmania screening dataset” (2016).

Experiments:
Format in all cases: functional
[1] = molecular target: Solute carrier family 2, facilitated glucose transporter member 1 (Homo sapiens) (UniProt P11166); test: ST_JUDE_LEISH: Cytotoxicity at 2uM final concentration against transgenic Leishmania Mexicana promastigotes LmGLUT1 that are glucose transport deficient and complemented with the human glucose transporter GLUT1. Activity is measured by DNA content using SYBR green in vitro
Solute carrier family 2, facilitated glucose transporter member 1 (Homo sapiens), sequence (P11166 whole entry): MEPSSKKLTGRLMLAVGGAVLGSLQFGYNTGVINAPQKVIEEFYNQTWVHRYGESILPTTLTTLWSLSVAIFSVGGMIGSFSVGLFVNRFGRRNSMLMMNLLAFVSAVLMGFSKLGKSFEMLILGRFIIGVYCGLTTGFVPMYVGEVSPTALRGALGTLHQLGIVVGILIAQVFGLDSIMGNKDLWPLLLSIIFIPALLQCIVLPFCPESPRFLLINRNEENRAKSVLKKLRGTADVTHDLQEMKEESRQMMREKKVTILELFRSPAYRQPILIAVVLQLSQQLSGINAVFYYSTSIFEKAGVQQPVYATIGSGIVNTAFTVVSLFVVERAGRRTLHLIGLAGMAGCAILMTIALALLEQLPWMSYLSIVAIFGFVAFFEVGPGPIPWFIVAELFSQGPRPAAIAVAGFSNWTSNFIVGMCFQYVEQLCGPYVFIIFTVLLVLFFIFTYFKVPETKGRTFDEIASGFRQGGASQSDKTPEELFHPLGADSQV

[2] = molecular target: Hexose transporter 1 (Plasmodium falciparum) (UniProt O97467); test: ST_JUDE_LEISH: Cytotoxicity at 2uM final concentration against transgenic Leishmania Mexicana promastigotes LmPfHT that are glucose transport deficient and complemented with the Plasmodium falciparum hexose transporter. Activity is measured by DNA content using SYBR green in vitro
[3] = molecular target: Glucose transporter (Leishmania mexicana) (UniProt O61059); test: ST_JUDE_LEISH: Cytotoxicity at 2uM final concentration against transgenic Leishmania Mexicana promastigotes LmGT2 that are glucose transport deficient and complemented with the L. Mexicana glucose transporter 2. Activity is measured by DNA content using SYBR green in vitro

| Compound | inhibition [1] [%] | inhibition [2] [%] | inhibition [3] [%] |
| --- | --- | --- | --- |
| O=C(NC1CCC(N2CCN(c3cccc4[nH]ccc34)CC2)CC1)c1cc2cccnc2[nH]1 (configuration not stated) | 12 | 13.2 | 7.93 |
| Nc1nc(N)c2c(Cl)c(N3CCOCC3)ccc2n1 | 36.1 | 39.5 | 34.6 |
| O=C(Nc1ccsc1)Nc1cccc(-c2cccc(-c3nc4ccccc4[nH]3)c2)c1 | 9.79 | 10.8 | 4.27 |
| COc1ccccc1N1CCN(Cc2cc(C(C)C)c(C)cc2O)CC1 | 3.59 | 6.3 | 0.93 |
| Cc1cc(N)c2cc(NC(=O)/C=C/c3ccccc3)ccc2n1 | -0.18 | 0.45 | -0.79 |
| COc1cccc(-c2cnc(N)c(-c3nc4cc(Cl)c(F)cc4[nH]3)c2)c1 | 15.6 | 14.7 | 8.86 |
| OCCN1CCN(Cc2cccc(-c3ccc(-c4nc5cc(C(F)(F)F)ccc5[nH]4)cc3)c2)CC1 | 5.08 | 3.3 | 2.62 |
| Cc1cc(-c2cccc(CNC3CCN(C)CC3)c2)ccc1S(=O)(=O)NCc1ccccc1 | 4.02 | 3.65 | 4.62 |
| O=C(CCc1cccnc1)Nc1cccc(-c2ccc(-c3nc4cc(C(F)(F)F)ccc4[nH]3)cc2)c1 | 9.2 | 7.53 | 6.85 |
| CCOC(=O)Nc1cc(-c2csc(N=C(N)N)n2)cc([N+](=O)[O-])c1 | 0.23 | 0.58 | 1.09 |
| CCc1c(CCNCCCCCCNCCc2ccc3c(c2C)OCO3)ccc2c1OCO2 | 8.6 | 5.13 | 10.6 |
| O=c1cc(NCCCNCc2sc(Br)nc2Br)[nH]c2ccccc12 | 3.62 | 4.14 | 4.34 |
| Nc1nc(N)c2c(Oc3cccc(Cl)c3)cccc2n1 | 1.52 | 1.79 | -1.1 |
| CCOc1cc(C(=O)NC2CC(C)(C)NC(C)(C)C2)ccc1-c1cc2cc(Cl)c(Cl)cc2[nH]1 | -1.95 | -1.26 | -0.02 |
| CC(CCCCCC(=O)Nc1ccc(CC(C)NCCc2cccc(Cl)c2)cc1)NCCc1cccc(Cl)c1 (configuration not stated) | 12.9 | 10.6 | 9.83 |
| CCC(ON1C(N)=NC(N)=NC1(C)C)c1ccccc1 (configuration not stated) | -1.61 | -0.45 | -3.19 |
| COc1cccc(CNC(=O)c2ccnc(-c3cccc(CN(C)C4CCN(C)CC4)c3)c2)c1 | -0.04 | -0.18 | 1.78 |

| Compound | inhibition [1] [%] | inhibition [2] [%] | inhibition [3] [%] |
| --- | --- | --- | --- |
| O=C(NCCCCCN1CCC(c2c[nH]c3ccccc23)CC1)Nc1cccc(Br)c1 | 8.56 | 7.56 | 5.45 |
| Cc1cc(N2CCN(C(=O)OC(C)(C)C)CC2)ccc1N | 6.77 | 8.78 | 7.39 |
| COc1ccc2nccc([C@@H](O)CN3CCC(NC(=O)C(c4ccsc4)N4CCN(c5ccccc5)CC4)CC3)c2c1 (some centres not stated) | 4.17 | 3.07 | 1.54 |
| O=C(Nc1ccccc1)Nc1cccc(-c2nn3c(OCCN4CCCC4)cccc3c2-c2ccncc2)c1 | 5.75 | 6.38 | 6.34 |
| COc1c(C2CCN(CCCCNC(=O)c3ccc(-c4ccc(C#N)cc4)cc3)CC2)cc(Cl)c2c1CCCC2 | 1.68 | 2.86 | 0.77 |
| O=C(Nc1ccc(CCN2CCC(c3nc(COCC(F)(F)F)c(-c4ccccc4)o3)CC2)cc1)c1ccc(F)cc1 | 2.62 | 2.23 | -0.66 |
| CCCCN1CCN(CCCCNc2c3ccccc3nc3ccccc23)CC1 | 36.8 | 43.1 | 22 |
| CCN(CCCN1CCCCC1)c1cc(C)nc(Nc2cc(Br)ccc2C)n1 | -1.93 | -0.61 | -0.36 |
| O=C(C=Cc1ccc(F)cc1)N1CCN(S(=O)(=O)c2ccc(Cl)cc2)CC1 | 0.4 | -1.62 | 4.67 |
| CCc1ccc(C2CCN(CCCCNC(=O)c3ccc(NC(=O)c4ccc(Cl)cc4)cc3)CC2)c(OC)c1 | 9.49 | 2.21 | 1.66 |
| O=C(NCCCCN1CCC(c2ccc3c(c2OCCO)CCCC3)CC1)c1ccc2oc(-c3ccc(C(F)(F)F)cc3)cc2c1 | 1.2 | 2.49 | 2.18 |
| O=C(CCCc1ccccc1)Nc1cccc(N2CCC(N3CCN(c4ccccc4O)CC3)CC2)c1 | 11.8 | 7.32 | 7.72 |
| Cc1cc(NC(=O)NC(=N)N)ccc1Cl | 6.27 | 5.72 | 3.21 |
| Oc1ccc(Nc2ccnc3cc(Cl)ccc23)cc1 | 3.83 | 4.67 | 4.27 |
| O=C(NC1CCN(Cc2ccccc2)CC1)c1ccc(-c2nc3cc(Cl)c(Cl)cc3[nH]2)s1 | 0.03 | 1.08 | 1.39 |
| COc1cc(CCON2C(N)=NC(N)=NC2(C)C)cc(OC)c1OC | 2.34 | 0.73 | 1.04 |
| CN(C)c1ccc(CN2CCC(NC(=O)c3ccc(-c4ccccc4Cl)s3)CC2)cc1 | 2.51 | 1.07 | 1.76 |
